Common to all, as to test: qHTS profiling for inhibitors of Plasmodium falciparum proliferation (AID 504749); also: nearly all actives have a fitted effect of over 60% in size
What all share (settings): P. falciparum in erythrocytes, SYBR Green DNA, 72 h; series mostly up to 12.8 µM
For orientation: qHTS replaces the single test concentration by a dilution series.

One assay has as its system 3D7. The procedure, abridged: (§1)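 Infected RBCs, 0.3% parasitemia/2.5% Hct final; cpd 72 h, 37 C, 5% CO2; lysis buffer with saponin/triton/SYBR Green I, o/n RT dark; FI 485/535; norm. to artemisinin (0.29 uM) and DMSO.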
Another assay concerns AS120. A digest of the protocol: as §1
Another assay concerns CP192. A digest of the protocol:
as §1

The next assay deals with CP217. The procedure, abridged:
as §1

The subject of the next assay is CP250. The procedure, abridged:
as §1

Another assay relates to CP252. A digest of the protocol: as §1
The test system of the next assay is CP268. The procedure, abridged:
as §1

A further assay deals with CP269. The procedure, abridged: as §1
A further assay deals with CP305. The procedure, abridged:
as §1

A further assay relates to CP315. A digest of the protocol:
as §1

In another assay the test system is CP329. The procedure, abridged:
as §1

The subject of a further assay is DFO2036. The procedure, abridged:
as §1

A further assay concerns DIV14. The procedure, abridged:
as §1

The next assay concerns ECU. The procedure, abridged: as §1
The subject of a further assay is HB3. The procedure, abridged: as §1
The subject of another assay is N140. A digest of the protocol:
as §1

The subject of a further assay is PC15. The procedure, abridged:
as §1

The next assay deals with PC49. The procedure, abridged:
as §1

For another assay, the system named is TAB113. The procedure, abridged: as §1
A further assay deals with CP297. A digest of the protocol:
as §1

Inconclusive results are not listed. Activity calls are given as the source filed them. Calls follow the shape of the dose curve; as a rule, active = well fitted inhibition curve with a large enough effect; inconclusive = small, poorly fitted or top-dose-only effect; inactive = flat fitted curve, though single readings scatter.
Potency is read from the fitted curve at half-maximal effect.

`CN(C/C=C\c1ccccc1)Cc1cccc2ccccc12`: the Potency result in the assay on 3D7, in the assay with AS120, with CP192, in the assay with CP217, in the assay with CP250 and in the assay with CP252 was “inactive” in each case. For the same compound, the Potency result in the assay with CP268, with CP269, in the assay on CP305, with CP315, in the assay on CP329 and in the assay with DFO2036 was “inactive” in each case. Moreover, the Potency entry in the assay on DIV14, in the assay with ECU, in the assay with HB3, with N140, with PC15 and in the assay on PC49 was “inactive” throughout. The Potency result in the assay with TAB113 is “inactive”.
With `CN1CCN([C@@H](c2ccccc2)c2ccc(Cl)cc2)CC1`, the Potency result in the assay on 3D7, with CP192, in the assay on CP217, in the assay on CP250, with CP252 and in the assay with CP269 was “inactive” throughout. In addition, the Potency entry with CP297, in the assay with CP305, in the assay with CP315, with CP329, with DFO2036 and with ECU was “inactive” in each case. The Potency result with HB3, in the assay with N140, in the assay on PC15 and in the assay with PC49 was “inactive” each time. The Potency in the assay with DIV14 was 2.28 µM (active).
Consider `OCCN1CCN(CCC=C2c3ccccc3Sc3ccc(Cl)cc32)CC1`, for which the Potency result in the assay on CP268, with CP297, with CP305 and in the assay on TAB113 was “inactive” in each case.
As to `CO[C@H]1[C@@H](OC(N)=O)[C@H](O)[C@@H](Oc2ccc3c(O)c(NC(=O)c4ccc(O)c(CC=C(C)C)c4)c(=O)oc3c2C)OC1(C)C`, the Potency entry in the assay on 3D7, in the assay on AS120, with CP192, with CP217, in the assay with CP250 and in the assay on CP252 was “inactive” throughout. Besides, the Potency result in the assay on CP268, in the assay with CP269, with CP305, in the assay with CP315, in the assay on CP329 and in the assay with DFO2036 was “inactive” in each case. The Potency entry in the assay on DIV14, with ECU, in the assay on HB3, with N140, in the assay on PC15 and with PC49 was “inactive” in each case. Further, the Potency result with TAB113 was “inactive”.
For `CN(C)CCOC(=O)[C@@H](c1ccccc1)C1(O)CCCC1`, the Potency entry in the assay on 3D7, with AS120, in the assay with CP192, in the assay with CP217, with CP250 and with CP252 was “inactive” in each case. Besides, the Potency entry in the assay on CP268, in the assay on CP269, in the assay on CP305, in the assay with CP315, with CP329 and with DFO2036 was “inactive” each time. The Potency entry in the assay with DIV14, in the assay on ECU, in the assay on HB3, with N140, in the assay with PC15 and in the assay with PC49 was “inactive” throughout. Also, the Potency result in the assay on TAB113 was “inactive”.
Regarding `CCOC(=O)O[C@]1(C(=O)COC(=O)CC)CC[C@@H]2[C@@H]3CCC4=CC(=O)C=C[C@@]4(C)[C@H]3[C@H](O)C[C@]21C`, the Potency result in the assay on 3D7, in the assay with AS120, in the assay with CP192, in the assay on CP217, in the assay on CP250 and with CP252 was “inactive” each time. Moreover, the Potency entry in the assay on CP268, in the assay with CP269, in the assay on CP297, with CP305, with CP315 and in the assay on CP329 was “inactive” in each case. In addition, the Potency entry with DFO2036, in the assay on DIV14, in the assay with ECU, in the assay with HB3, with N140 and in the assay with PC15 was “inactive” in each case. Also, the Potency result in the assay with PC49 and in the assay on TAB113 was “inactive” in each case.
For the compound `O=C1O[C@H](CN2CCOCC2)CN1/N=C\c1ccc([N+](=O)[O-])o1`, the Potency entry with CP192, in the assay with CP217, in the assay on CP250, with CP252, in the assay on CP268 and with CP269 was “inactive” throughout. Moreover, the Potency entry in the assay with CP297, in the assay with CP305, with CP315, in the assay on CP329, in the assay on DIV14 and in the assay on PC15 was “inactive” throughout.
For `CC[C@H](Cc1c(I)cc(I)c(N)c1I)C(=O)O`, the Potency entry with 3D7, with AS120, with CP192, in the assay on CP217, in the assay on CP250 and in the assay on CP252 was “inactive” throughout. Further, the Potency entry in the assay on CP268, with CP269, with CP297, in the assay on CP305, in the assay on CP315 and with CP329 was “inactive” each time. For the same compound, the Potency entry in the assay on DFO2036, in the assay with DIV14, with ECU, in the assay on HB3, in the assay with N140 and in the assay with PC15 was “inactive” throughout. For the same compound, the Potency entry in the assay with PC49 and in the assay on TAB113 was “inactive” in each case.
With `Clc1ccc(CC[C@H](Cn2ccnc2)Sc2c(Cl)cccc2Cl)cc1`, the Potency was 2.24 µM (active) in the assay with AS120; 3.55 µM (active) in the assay with CP217; 5.1 µM (active) in the assay with CP297; 6.42 µM (active) in the assay on CP329; 3.22 µM (active) with DIV14; 3.55 µM (active) with ECU. For the same compound, the Potency in the assay on HB3 was 3.55 µM (active); with N140 it was 3.16 µM (active); with TAB113 it was 3.55 µM (active).
In the case of `Clc1ccc([C@H](Cn2ccnc2)OCc2csc3c(Cl)cccc23)c(Cl)c1`, the Potency with 3D7 is 3.55 µM (active); in the assay on AS120, 2.51 µM (active); with CP297, 6.42 µM (active); in the assay on DIV14, 5.1 µM (active); with ECU, 3.98 µM (active); in the assay with N140, 3.98 µM (active). Moreover, the Potency result in the assay with CP268 was “inactive”.
With `C[N+]12CCC(CC1)[C@@H](OC(=O)C(O)(c1ccccc1)c1ccccc1)C2`, the Potency result in the assay with 3D7, in the assay with AS120, in the assay with CP192, in the assay on CP217, in the assay on CP250 and in the assay on CP252 was “inactive” throughout. The Potency result in the assay on CP268, with CP269, in the assay on CP297, with CP329, in the assay with DFO2036 and in the assay on ECU was “inactive” in each case. The Potency entry in the assay on HB3, with N140, in the assay with PC15, in the assay on PC49 and with TAB113 was “inactive” throughout.
Consider `CC[C@](C)(CN(C)C)OC(=O)c1ccccc1`, for which the Potency result in the assay on 3D7, in the assay with AS120, with CP192, in the assay on CP217, in the assay with CP250 and in the assay on CP252 was “inactive” each time. In addition, the Potency result in the assay on CP268, with CP269, in the assay with CP297, in the assay with CP305, with CP315 and in the assay with CP329 was “inactive” throughout. The Potency result with DFO2036, in the assay on ECU, with HB3, in the assay on N140, in the assay on PC15 and in the assay on PC49 was “inactive” each time. Also, the Potency entry in the assay with TAB113 was “inactive”.
`CC(=C(CCOP(=O)(O)O)SC(=O)c1ccccc1)N(C=O)Cc1cnc(C)nc1N`: the Potency result with 3D7, in the assay with AS120, in the assay with CP192, in the assay on CP217, in the assay on CP250 and in the assay with CP252 was “inactive” each time. Besides, the Potency result in the assay with CP268, in the assay on CP269, in the assay on CP297, in the assay with CP305, with CP315 and in the assay on CP329 was “inactive” each time. The Potency result in the assay on DFO2036, with DIV14, in the assay with ECU, with HB3, in the assay with N140 and in the assay with PC15 was “inactive” throughout. Moreover, the Potency entry in the assay with PC49 and in the assay with TAB113 was “inactive” throughout.

The record behind these values is PubChem BioAssay (NCATS).
